# In PubChem BioAssay AID1259343 (VanderVen Lab, College of Veterinary Medicine, Cornell …, 2017):
# The campaign covered roughly 6,200 compounds. About 2,900 (47%) were called active. So high a share suggests a set chosen from earlier hits. The list shows a part of the results. Values without a mark were called inactive. Rule as the data show it: active = inhibition above about 50%; inactive = the rest.
# Assay: Mycobacterium tuberculosis growth inhibition, primary screen (AID 1259343)
# Conditions: inhibition: at 10 µM, hits give high values; outcome: 10 uM
row,SMILES,inhibition
1,Cc1cccc(NC(=O)C2CCN(c3c(F)cc(C#N)cc3F)CC2)n1,72.7% (active)
2,CC1CC1c1ccc(CCC(=O)Nc2ccccn2)o1 (stereo not drawn),48.8%
3,CC(=O)NCCC(=O)Nc1ccc(Oc2ccc(C#N)cc2)c(Cl)c1,-2.79%
4,OCC1O[C@H]([S-])[C@@H](O)C(O)[C@@H]1O.[Au+] (stereo partly drawn),5.4%
5,N#Cc1ccc(S(=O)(=O)N2CCC(Cc3ccc(C(F)(F)F)cc3)CC2)cc1,71.7% (active)
6,COc1cc(C(=O)NS(=O)(=O)c2ccc(C#N)cc2)ccc1C,21.9%
7,O=C(NCc1cccnc1-n1cccn1)C1CCCN(Cc2cccnc2)C1 (stereo not drawn),-13.9%
8,O=C(O[C@@H]1Cc2c(O)cc(O)cc2O[C@@H]1c1ccc(O)c(O)c1)c1cc(O)c(O)c(O)c1,78.4% (active)
9,NC(=O)c1c(NC(=O)CC23CC4CC(CC(C4)C2)C3)sc2c1CCC2,70.6% (active)
10,O=C(CCl)N1CCN(c2ncc(C(F)(F)F)cc2Cl)CC1,67.7% (active)
11,COc1ccc2cc(CN(C)C(=O)CCl)ccc2c1,inactive
12,COc1ccc(Cl)cc1C(=O)Nc1cc(C)nn1-c1nc(C)c(C)c(=O)[nH]1,100% (active)
13,O=S1(=O)C(c2ccccc2)=CC1c1ccccc1 (stereo not drawn),49.3%
14,CC[C@@H](C(=O)[C@@H](C)[C@@H](O)[C@H](C)[C@@H]1O[C@@H]([C@@H](CC)C(=O)O)CC[C@@H]1C)[C@H]1OC2(C=C[C@@H](O)[C@]3(CC[C@@](C)([C@H]4CC[C@](O)(CC)[C@H](C)O4)O3)O2)[C@H](C)C[C@@H]1C (stereo partly drawn),100% (active)
15,Cc1ccc(-c2ccc(=O)n(Cc3ccccc3)n2)cc1,24%
16,CCn1c2ccccc2c2nc3ccccc3nc21,-25.2%
17,CS(=O)(=O)N(c1ccccc1Cl)S(=O)(=O)c1ccc(Cl)c([N+](=O)[O-])c1,70.4% (active)
18,C(=NNc1ccc2ccccc2n1)c1ccc2c(c1)OCCO2,27.8%
19,Cn1c(=NN=C2CCCc3ccccc32)sc2ccccc21,85.9% (active)
20,CC1Cc2cc(-c3cc(CO)no3)ccc2O1 (stereo not drawn),-11.9%
21,CC(C)C1=NOC(c2nc(C(C)c3ccccc3)no2)C1 (stereo not drawn),30.4%
22,O=C(c1c(F)cccc1Cl)N1CCC(c2nc(-c3ccc(F)c(F)c3)no2)CC1,88.5% (active)
23,CCOC(=O)c1sc(N)c(C(=O)OCC)c1C,32.7%
24,CCCc1cc(=O)[nH]c(-n2nc(C)cc2NC(C)=O)n1,99.8% (active)

row,SMILES,inhibition
1,CC1(C)C2CCC1(C)C(NS(=O)(=O)Cc1ccccc1)C2 (stereo not drawn),7.59%
2,CN(c1cccc(O)c1)S(=O)(=O)c1ccc2c(c1)OCCCO2,52.4% (active)
3,NC(c1csc(Nc2nncc3ccccc23)n1)C1CCCCC1 (stereo not drawn),97.4% (active)
4,O=C(NCC1COc2ccccc2O1)C1Cc2cc(Cl)ccc2O1 (stereo not drawn),67% (active)
5,CCOc1ccc(-n2ccnc(NCc3cccs3)c2=O)cc1,71.3% (active)
6,CCOC(=O)COc1ccc2c(=O)c(-c3ccc(Cl)cc3)c(C)oc2c1,84% (active)
7,CCOC(=O)NC(O)C(F)(F)C(F)(F)C(F)(F)C(F)(F)C(F)(F)C(F)F (stereo not drawn),27.7%
8,Cc1cc(Br)ccc1NCc1ccc(C#N)cc1,35.3%
9,CCCc1cc(=O)[nH]c(-n2nc(C)cc2NC(=O)/C=C/c2cc(OC)c(OC)c(OC)c2)n1,99.8% (active)
10,CC(OC(=O)c1ccc(OCc2ccccc2)cc1)c1nnc(-c2ccccc2)o1 (stereo not drawn),26.8%
11,CCCOc1ccc(F)cc1-c1cc(C(=O)NC2CCCCC2)[nH]n1,28%
12,CC(C)(CNC(=O)C1Cc2cc(F)ccc2O1)C1CCCCO1 (stereo not drawn),14.4%
13,Nc1ccc2c(c1)Cc1ccccc1-2,0.14%
14,COC(=O)c1ccc(OCCCCOc2ccccc2OC)cc1,80.9% (active)
15,O=C(Cc1cc(-c2cc3ccccc3o2)on1)N1CCCCC1,22.8%
16,c1ccc(CNc2nc(-c3ccccc3)nc3ccccc23)cc1,-8.46%
17,COc1cc(C(=O)Nc2cc(C3CC3)nn2-c2nc(C)cc(=O)[nH]2)cc(OC)c1OC,101% (active)
18,Cc1ccc(-c2nc(N3CCN(CCO)CC3)ncc2-c2ccccc2C)cc1,-0.32%
19,COc1ccc(C)cc1-c1csc(NC(=O)C(C)C)n1,11.6%
20,NC(=O)CSc1nccc2c(OCc3ccc(F)cc3)cccc12,77.4% (active)
21,c1ccc(CCCc2nc(-c3ccccn3)no2)cc1,30.6%
22,CNC(=O)c1ccc(OCc2cccc(F)c2)cc1,78.6% (active)
23,O=c1nc(/C=C/c2ccc(Br)cc2)cc(C(F)(F)F)[nH]1,100% (active)
24,c1ccc2c(NCCNc3ncnc4ccccc34)cccc2c1,69.3% (active)
